According to PubChem BioAssay (NCI):
This is part of a sample that, as a whole, favours compounds with a hit. Of some 83,000 tested, about 20% had one in any assay.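 The test compound was applied at a single concentration to cells in 96-well plates for 48 hours, and percent growth was recorded.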 Activity calls are given as the source filed them. How the source made its calls: active means growth percent below 10; inactive means the rest.

What was measured:
Assay in all cases: NCI-60 one-dose screen, 48 h (100 = growth as untreated, 0 = no growth, -100 = all killed)
Conditions in all cases: 10 µM unless noted
NCI-H23 lung = tested on: NCI-H23 lung
NCI-H226 lung = tested on: NCI-H226 lung
NCI-H322M lung = tested on: NCI-H322M lung
HOP-62 NSCLC = tested on: HOP-62 NSCLC
NCI-H460 lung = tested on: NCI-H460 lung
HOP-92 NSCLC = tested on: HOP-92 NSCLC
NCI-H522 lung = tested on: NCI-H522 lung
A549/ATCC NSCLC = tested on: A549/ATCC NSCLC
786-0 renal = tested on: 786-0 renal
COLO 205 colon = tested on: COLO 205 colon

Measured: growth

COc1ccc(-n2nc(C(=O)NCC(=O)Nc3nc4cc(OC)ccc4s3)c3ccccc3c2=O)cc1
inactive: NCI-H23 lung 19.5% | NCI-H322M lung 31.4% | 786-0 renal 20.4% | COLO 205 colon 32.7%
active: NCI-H226 lung -11.1% | HOP-62 NSCLC -78.7% | NCI-H460 lung 1.04% | HOP-92 NSCLC -34.9% | NCI-H522 lung -9.83% | A549/ATCC NSCLC 0.477%

C=CCn1c(C)nc2cc(Nc3nc(N4CCOCC4)nc4nc[nH]c34)ccc21
inactive: NCI-H23 lung 106% | NCI-H226 lung 88.6% | NCI-H322M lung 88.3% | HOP-62 NSCLC 67.8% | NCI-H460 lung 94.1% | NCI-H522 lung 88.2% | A549/ATCC NSCLC 95.1% | 786-0 renal 63.1% | COLO 205 colon 97.9%
active: HOP-92 NSCLC 4.17%

Cc1ccc(N=CNN=C(N)N)cc1
inactive: NCI-H23 lung 106% | NCI-H226 lung 92% | NCI-H322M lung 111% | HOP-62 NSCLC 102% | NCI-H460 lung 120% | HOP-92 NSCLC 109% | NCI-H522 lung 95.4% | A549/ATCC NSCLC 100% | 786-0 renal 115% | COLO 205 colon 113%

CC(C)[C@H](CN)NC[C@H](C)NS(=O)(=O)c1ccc(C(C)(C)C)cc1
inactive: NCI-H23 lung 97% | NCI-H226 lung 74.2% | NCI-H322M lung 101% | HOP-62 NSCLC 94.6% | NCI-H460 lung 100% | HOP-92 NSCLC 71.9% | NCI-H522 lung 96.2% | A549/ATCC NSCLC 98.7% | 786-0 renal 90.3% | COLO 205 colon 105%

CNC(=O)c1cc(Oc2ccc(NC(=O)c3nc(S(C)(=O)=O)n(C)c3-c3ccc(F)cc3)cc2)ccn1
inactive: NCI-H23 lung 79.1% | NCI-H226 lung 87.4% | NCI-H322M lung 62.5% | HOP-62 NSCLC 91.3% | NCI-H460 lung 59.4% | HOP-92 NSCLC 77.3% | NCI-H522 lung 84.5% | A549/ATCC NSCLC 82.5% | 786-0 renal 75.4% | COLO 205 colon 59.4%

CCOC(=O)C1=C(C)NC(SCc2nnc(-c3ccc(Cl)cc3)o2)=NC1c1ccc(Br)cc1 (stereo not given)
inactive: NCI-H23 lung 75.7% | NCI-H226 lung 78.9% | NCI-H322M lung 86.4% | HOP-62 NSCLC 86.9% | NCI-H460 lung 80.4% | HOP-92 NSCLC 57.8% | NCI-H522 lung 67.6% | A549/ATCC NSCLC 62.4% | 786-0 renal 84.9% | COLO 205 colon 77.6%

CN1CCN(Cc2ccc(NC(=O)c3cncc(C#Cc4ncc5ccccn45)c3)cc2C(F)(F)F)CC1
inactive: NCI-H322M lung 33.3% | HOP-62 NSCLC 16.4% | NCI-H522 lung 18.4%
active: NCI-H23 lung 9.22% | NCI-H226 lung -8.28% | NCI-H460 lung 5.79% | HOP-92 NSCLC -1.18% | A549/ATCC NSCLC 7.74% | 786-0 renal 3.06% | COLO 205 colon -26.5%

CCOC(=O)c1ccc(NCCC(=O)O)cc1
inactive: NCI-H23 lung 107% | NCI-H226 lung 100% | NCI-H322M lung 104% | HOP-62 NSCLC 95.9% | NCI-H460 lung 116% | HOP-92 NSCLC 89.4% | NCI-H522 lung 91.3% | A549/ATCC NSCLC 103% | 786-0 renal 96.2% | COLO 205 colon 121%

C=C(C)[C@@H]1CC[C@]2(C)[C@H](CC=C3[C@@H]4C[C@](C)(C(=O)N5CCN(C)CC5)CC[C@]4(C)CC[C@]32C)[C@@]1(C)CCC#N
inactive: NCI-H23 lung 72.5% | NCI-H226 lung 69.6% | NCI-H322M lung 85.1% | HOP-62 NSCLC 63.1% | NCI-H460 lung 28% | HOP-92 NSCLC 32.7% | NCI-H522 lung 79.8% | A549/ATCC NSCLC 55.3% | 786-0 renal 71.5% | COLO 205 colon 45.2%

O=C(Oc1c(Cl)c(Cl)c(Cl)c(Cl)c1Cl)C1CCCN1C(=O)OCc1ccccc1 (stereo not given)
active: HOP-92 NSCLC -0.576%
inactive: NCI-H23 lung 33.5% | NCI-H226 lung 68.3% | NCI-H322M lung 39.9% | HOP-62 NSCLC 60.2% | NCI-H460 lung 13.2% | NCI-H522 lung 12.4% | A549/ATCC NSCLC 17.2% | 786-0 renal 67.7% | COLO 205 colon 35.9%

Cc1[nH]nc2ccc3nc(-c4ccc5[nH]ncc5c4)c4c(c3c12)CCCC4
active: HOP-92 NSCLC 2.41% | NCI-H522 lung 0.13% | COLO 205 colon 8.58%
inactive: NCI-H23 lung 31.1% | NCI-H226 lung 16.2% | NCI-H322M lung 36.9% | HOP-62 NSCLC 18.5% | NCI-H460 lung 19.3% | A549/ATCC NSCLC 12.6% | 786-0 renal 34.4%

CC(=O)N[C@@H](CCC(N)=O)C(=O)O
inactive: NCI-H23 lung 92.6% | NCI-H226 lung 87.9% | NCI-H322M lung 111% | HOP-62 NSCLC 102% | NCI-H460 lung 105% | HOP-92 NSCLC 61.3% | NCI-H522 lung 103% | A549/ATCC NSCLC 88.2% | 786-0 renal 82.6% | COLO 205 colon 124%

Cc1c(C)c(C)c([N+](=O)[O-])c([N+](=O)[O-])c1C
inactive: NCI-H23 lung 107% | NCI-H226 lung 104% | NCI-H322M lung 116% | HOP-62 NSCLC 103% | NCI-H460 lung 108% | HOP-92 NSCLC 69% | NCI-H522 lung 98.7% | A549/ATCC NSCLC 93.4% | 786-0 renal 93.6% | COLO 205 colon 115%

Cc1ccc2cc3c(NC(=O)c4cccnc4)nn(C)c3nc2c1
inactive: NCI-H23 lung 90% | NCI-H226 lung 85.3% | NCI-H322M lung 89.4% | HOP-62 NSCLC 101% | NCI-H460 lung 98.2% | HOP-92 NSCLC 81.5% | NCI-H522 lung 67.1% | A549/ATCC NSCLC 95.7% | 786-0 renal 98.6% | COLO 205 colon 85.5%

CC1=NN(c2cccc(S(N)(=O)=O)c2)C(=O)C1
active: HOP-92 NSCLC -30.8%
inactive: NCI-H23 lung 87.8% | NCI-H226 lung 90.3% | NCI-H322M lung 96.9% | HOP-62 NSCLC 97.7% | NCI-H460 lung 103% | NCI-H522 lung 113% | A549/ATCC NSCLC 87.4% | 786-0 renal 100% | COLO 205 colon 108%

C=CCn1c(SCC(=O)Nc2ccc(/C(C)=N\O)cc2)nnc1-c1cc(-c2ccccc2)nc2ccccc12
inactive: NCI-H23 lung 38.9% | NCI-H226 lung 65.4% | NCI-H322M lung 69.2% | HOP-62 NSCLC 67.9% | NCI-H460 lung 52.1% | HOP-92 NSCLC 99.5% | NCI-H522 lung 41.6% | A549/ATCC NSCLC 43.9% | 786-0 renal 45.2% | COLO 205 colon 64.2%

CC1(C)CC[C@]2(C(=O)N3CCNCC3)CC[C@]3(C)C(=CC[C@@H]4[C@@]5(C)CCC(=O)C(C)(C)[C@@H]5CC[C@]43C)[C@@H]2C1
inactive: NCI-H23 lung 103% | NCI-H226 lung 99.4% | NCI-H322M lung 108% | HOP-62 NSCLC 97.3% | NCI-H460 lung 109% | HOP-92 NSCLC 109% | NCI-H522 lung 94.5% | A549/ATCC NSCLC 102% | 786-0 renal 102% | COLO 205 colon 105%

CSC(=S)N/N=C(\C)c1ccccn1
active: NCI-H226 lung 5.78% | NCI-H322M lung 8.08% | NCI-H460 lung -18.1% | NCI-H522 lung -3.86%
inactive: NCI-H23 lung 33.6% | HOP-62 NSCLC 21.6% | HOP-92 NSCLC 31.3% | A549/ATCC NSCLC 10.3% | 786-0 renal 16.9% | COLO 205 colon 24%

CNC(=O)c1ccccc1Sc1ccc2c(/C=C/c3ccccn3)n[nH]c2c1
inactive: NCI-H23 lung 47.5% | NCI-H226 lung 20.9% | NCI-H322M lung 34.9% | HOP-62 NSCLC 24.3% | NCI-H460 lung 20.2% | NCI-H522 lung 24.2% | A549/ATCC NSCLC 28.6% | 786-0 renal 44%
active: HOP-92 NSCLC 9.47% | COLO 205 colon 3.49%

O=c1[nH]c2ccccc2n2cc3cccnc3c12
inactive: NCI-H23 lung 77.5% | NCI-H226 lung 64.2% | NCI-H322M lung 116% | HOP-62 NSCLC 68.7% | NCI-H460 lung 37.3% | HOP-92 NSCLC 83.6% | NCI-H522 lung 57.6% | A549/ATCC NSCLC 83.5% | 786-0 renal 71.1% | COLO 205 colon 70%

Cc1cc(C)cc(Nc2cc(C)nc3nc(C(F)(F)F)nn23)c1
inactive: NCI-H23 lung 40% | NCI-H226 lung 37.8% | NCI-H322M lung 25% | HOP-62 NSCLC 47.8% | NCI-H460 lung 11% | HOP-92 NSCLC 69.8% | A549/ATCC NSCLC 27.5% | 786-0 renal 36.6% | COLO 205 colon 16.7%
active: NCI-H522 lung 6.54%

N#Cc1c(N)c(C(=O)c2ccc3c(c2)OCCO3)n2c1CCCC2
active: NCI-H522 lung -33.3%
inactive: NCI-H23 lung 42.7% | NCI-H226 lung 81.7% | NCI-H322M lung 25.3% | HOP-62 NSCLC 35.4% | NCI-H460 lung 15.9% | HOP-92 NSCLC 64.4% | A549/ATCC NSCLC 34.5% | 786-0 renal 53% | COLO 205 colon 14.9%

O=C(C(=O)c1cccnc1)c1cccnc1
inactive: NCI-H23 lung 98.8% | NCI-H226 lung 115% | NCI-H322M lung 117% | HOP-62 NSCLC 98.4% | NCI-H460 lung 111% | HOP-92 NSCLC 103% | A549/ATCC NSCLC 111% | 786-0 renal 101% | COLO 205 colon 174%
active: NCI-H522 lung -0.192%

COc1ccc(CCN2COc3c([C@@H](C)CCC=C(C)C)ccc(C)c3C2)cc1OC
active: HOP-92 NSCLC -1.29% | COLO 205 colon -92.9%
inactive: NCI-H23 lung 39.1% | NCI-H226 lung 82.3% | NCI-H322M lung 88.2% | HOP-62 NSCLC 73.4% | NCI-H460 lung 34.5% | NCI-H522 lung 64.7% | A549/ATCC NSCLC 74.3% | 786-0 renal 52.4%

Brc1ccccc1Cn1c(-c2cncs2)nc2ccccc21
inactive: NCI-H23 lung 85.4% | NCI-H226 lung 70.5% | NCI-H322M lung 86.6% | HOP-62 NSCLC 76% | NCI-H460 lung 80.8% | NCI-H522 lung 66.8% | A549/ATCC NSCLC 82.7% | 786-0 renal 90.6% | COLO 205 colon 84.9%
active: HOP-92 NSCLC 0.748%

CCCc1n(Cc2ccc3ccccc3c2)c2ccccc2[n+]1Cc1ccc2ccccc2c1
active: NCI-H23 lung -12.9% | NCI-H226 lung -4.44% | NCI-H322M lung 4.72% | HOP-62 NSCLC -55.4% | NCI-H460 lung -76.1% | HOP-92 NSCLC -48.1% | NCI-H522 lung -60.2% | A549/ATCC NSCLC -19.4% | 786-0 renal -85.2% | COLO 205 colon -77%

COc1ccc2c(c1)CCCC21C(=O)Nc2ccccc21 (stereo not given)
inactive: NCI-H23 lung 101% | NCI-H226 lung 102% | NCI-H322M lung 91.6% | HOP-62 NSCLC 96.5% | NCI-H460 lung 115% | HOP-92 NSCLC 99.3% | NCI-H522 lung 83.2% | A549/ATCC NSCLC 95.2% | 786-0 renal 99.3% | COLO 205 colon 108%
